Experimental data from PubChem BioAssay (Tox21).
Results filed as inconclusive are left out. Where a call stands in place of a potency, no number is given. Calls of active or inactive are those of the source. Unless noted, calls come from the whole dose curve.

Legend:
[1] = Caspase-3/7 induction in CHO-K1 cells by small molecules, qHTS cell viability counter screen (AID 1346979; active = well fitted curve in the direction sought with a large enough effect in the repeat runs; an effect the other way counts as inactive or inconclusive; note: nearly all actives have a fitted effect of over 35% in size; note: potency is the fitted concentration of half-maximal effect)
Procedure, shortened: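 In the same wells as the caspase read, viability of compound-treated wild-type CHO-K1 cells was assessed using CellTiter-Fluor, added after 16hr at 37C and measured by fluorescence following 1hr further incubation.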

[2] = Caspase-3/7 induction in CHO-K1 cells by small molecules, qHTS assay (AID 1346980; active = well fitted curve in the direction sought with a large enough effect in the repeat runs; an effect the other way counts as inactive or inconclusive; note: nearly all actives have a fitted effect of over 15% in size)
Procedure, shortened: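 Wild-type CHO-K1 cells exposed to compounds for 17hr at 37 C, 5% CO2. Caspase-3/7 activity then measured by Caspase-Glo 3/7 luminescence after 30min at room temperature.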

[3] = target: Acetylcholinesterase (Homo sapiens) (UniProt P22303); test: Acetylcholinesterase (AChE) small molecule antagonists: colormetric cell-based qHTS assay (AID 1347395); note: nearly all actives have a fitted effect of over 30% in size; note: potency is the fitted concentration of half-maximal effect
Sequence of Acetylcholinesterase (Homo sapiens) (P22303 whole entry, looked up): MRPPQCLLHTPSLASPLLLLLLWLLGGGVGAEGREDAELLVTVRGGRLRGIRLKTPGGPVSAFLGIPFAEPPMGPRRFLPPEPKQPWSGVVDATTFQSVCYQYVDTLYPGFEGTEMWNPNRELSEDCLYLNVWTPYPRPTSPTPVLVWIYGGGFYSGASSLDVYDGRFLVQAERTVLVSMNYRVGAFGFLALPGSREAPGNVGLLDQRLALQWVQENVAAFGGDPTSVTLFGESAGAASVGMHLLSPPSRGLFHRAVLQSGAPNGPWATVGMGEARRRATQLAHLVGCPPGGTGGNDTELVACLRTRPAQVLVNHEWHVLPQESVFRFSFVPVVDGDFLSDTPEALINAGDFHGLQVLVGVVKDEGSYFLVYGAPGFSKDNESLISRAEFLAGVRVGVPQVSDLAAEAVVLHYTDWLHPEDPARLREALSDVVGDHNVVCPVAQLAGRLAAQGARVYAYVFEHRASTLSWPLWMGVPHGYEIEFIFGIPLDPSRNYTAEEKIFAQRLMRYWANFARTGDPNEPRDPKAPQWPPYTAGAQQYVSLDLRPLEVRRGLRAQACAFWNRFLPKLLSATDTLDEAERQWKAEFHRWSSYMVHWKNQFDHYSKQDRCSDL
Procedure, shortened: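 Endogenous AChE of human neuroblastoma SH-SY5Y cells was measured with an Ellman-type DTNB/acetylthiocholine mix. Compound pretreatment lasted 30 min at 37 C; substrate reaction ran 90 min at 37 C.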

[4] = target: Acetylcholinesterase (Homo sapiens) (UniProt P22303); test: Acetylcholinesterase (AChE) small molecule antagonists: enzyme-based qHTS assay (AID 1347397); settings: Potency: AChE enzyme activity inhibition; note: nearly all actives have a fitted effect of over 55% in size; note: potency is the fitted concentration of half-maximal effect
Procedure, shortened: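 Colorimetric DTNB read-out of thiocholine released from acetylthiocholine by recombinant human AChE (50 mU/mL as dispensed). Compounds were preincubated 30 min at RT before substrate/DTNB addition, with a 10 min RT reaction.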

[5] = target: Acetylcholinesterase (Homo sapiens) (UniProt P22303); test: Acetylcholinesterase (AChE) small molecule antagonists: fluorescence cell-based qHTS assay (AID 1347398); settings: Potency: AChE activity; note: nearly all actives have a fitted effect of over 50% in size; note: potency is the fitted concentration of half-maximal effect
Procedure, shortened: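 SH-SY5Y, 2,000 cells/well, attached overnight; cmpd 30 min 37 C; acetylthiocholine/Thiolite Green cocktail 40 min RT; fluorescence Ex/Em 490/520 nm.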

[6] = Caspase-3/7 induction in HepG2 cells by small molecules, qHTS cell viability counter screen (AID 1346981; active = well fitted curve in the direction sought with a large enough effect in the repeat runs; an effect the other way counts as inactive or inconclusive; note: nearly all actives have a fitted effect of over 30% in size; note: potency is the fitted concentration of half-maximal effect)
Procedure, shortened: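 In this quantitative HTS counter screen, compounds delivered in DMSO were left on unmodified HepG2 cells for 16 hr at 37 C. Viability was then determined fluorometrically with CellTiter-Fluor, in parallel with caspase-3/7 induction in the same wells.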

[7] = target: Nuclear receptor subfamily 1 group I member 2 (Homo sapiens) (UniProt O75469); test: Human pregnane X receptor (PXR) small molecule agonists, qHTS assay (AID 1346982; active = well fitted curve in the direction sought with a large enough effect in the repeat runs; an effect the other way counts as inactive or inconclusive; note: nearly all actives have a fitted effect of over 35% in size; note: potency is the fitted concentration of half-maximal effect)
Sequence of Nuclear receptor subfamily 1 group I member 2 (Homo sapiens) (O75469 whole entry, looked up): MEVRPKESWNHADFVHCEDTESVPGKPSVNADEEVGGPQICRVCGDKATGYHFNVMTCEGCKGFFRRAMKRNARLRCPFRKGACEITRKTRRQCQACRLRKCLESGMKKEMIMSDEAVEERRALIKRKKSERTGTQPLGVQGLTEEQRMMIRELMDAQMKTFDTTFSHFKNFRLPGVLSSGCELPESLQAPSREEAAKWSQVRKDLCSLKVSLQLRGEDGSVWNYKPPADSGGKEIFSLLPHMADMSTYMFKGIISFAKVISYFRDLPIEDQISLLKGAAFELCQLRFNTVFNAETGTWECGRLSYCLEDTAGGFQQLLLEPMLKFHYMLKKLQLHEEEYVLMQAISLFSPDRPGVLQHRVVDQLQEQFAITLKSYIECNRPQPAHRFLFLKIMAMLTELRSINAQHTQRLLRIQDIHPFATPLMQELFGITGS
Procedure, shortened: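 Reporter HepG2 cells expressing PXR-Luc are cultured in charcoal-stripped FBS (5%), treated with compounds for 24 hr at 37 C, and assayed by ONE-Glo luminescence after 30 min at room temperature.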

| SMILES | Potency [1] | Potency [2] | Potency [3] | Potency [4] | Potency [5] | Potency [6] | Potency [7] |
| --- | --- | --- | --- | --- | --- | --- | --- |
| Nc1ccc([N+](=O)[O-])cc1Cl | 61.1 µM (active) | inactive | inactive | inactive | inactive |  |  |
| CC(C)(C)c1ccc(CSc2cnn(C(C)(C)C)c(=O)c2Cl)cc1 | 0.0172 µM (active) | inactive | inactive | inactive | inactive |  |  |
| CN(C)C(=S)[S-].CN(C)C(=S)[S-].[Cu+2] | 1.67 µM (active) |  |  |  |  | 7.45 µM (active) |  |
| Nc1ccc(Sc2ccc(N)cc2)cc1 | inactive | inactive | inactive | inactive | inactive |  |  |
| CC(C)(COCC1CO1)COCC1CO1 (stereo unspecified) | inactive |  | inactive | inactive | inactive | inactive | inactive |
| [Cl][Sb]([Cl])[Cl] | 54.5 µM (active) | inactive | inactive | inactive | inactive |  |  |
| N#CCCC(Br)(C#N)CBr (stereo unspecified) | 30.6 µM (active) | inactive |  |  | inactive |  |  |
| CCC(C)c1cc([N+](=O)[O-])cc([N+](=O)[O-])c1OC(=O)C=C(C)C (stereo unspecified) | 43.3 µM (active) | inactive | inactive | inactive | inactive |  |  |
| Nc1ccc(Cl)cc1C(=O)c1ccccc1 | 61.1 µM (active) | inactive | inactive | inactive | inactive |  |  |
| CC(C)(c1ccc(O)c(-c2ccccc2)c1)c1ccc(O)c(-c2ccccc2)c1 | 43.3 µM (active) |  | inactive | 17.8 µM (active) | inactive | 61.1 µM (active) | 24.3 µM (active) |
| CN(C)S(=O)(=O)N(SC(F)(Cl)Cl)c1ccccc1 | 7.7 µM (active) | inactive | inactive |  | 35.6 µM (active) |  | inactive |
| Oc1ccc(C(=C(Cl)Cl)c2ccc(O)cc2)cc1 | 61 µM (active) | inactive | inactive |  | inactive |  | 61 µM (active) |
| Cc1cc(C(F)(C(F)(F)F)C(F)(F)F)ccc1NC(=O)c1cccc(I)c1C(=O)NC(C)(C)CS(C)(=O)=O | inactive | inactive | inactive | inactive | inactive |  | 13.8 µM (active) |
| O=C(CCCN1CCC2(CC1)C(=O)NCN2c1ccccc1)c1ccc(F)cc1 | 23.7 µM (active) |  | inactive | inactive |  | 7.5 µM (active) | 4.22 µM (active) |
| O=C(CCl)Nc1ccccc1 | 54.5 µM (active) | inactive | inactive | inactive | inactive |  |  |
| CCCCCCCCCBr | inactive |  | inactive | inactive | inactive | inactive | inactive |
| Oc1ccc(C2(c3ccc(O)cc3)CCCCC2)cc1 | 57.9 µM (active) |  | inactive | inactive | inactive | 51.6 µM (active) | 13 µM (active) |

| SMILES | Potency [1] | Potency [2] | Potency [3] | Potency [4] | Potency [5] | Potency [6] | Potency [7] |
| --- | --- | --- | --- | --- | --- | --- | --- |
| CC(C)OS(C)(=O)=O | inactive |  | inactive | inactive | inactive | inactive | inactive |
| c1cc[c]([Sb]([c]2ccccc2)[c]2ccccc2)cc1 | 68.6 µM (active) |  | inactive | inactive | inactive | inactive | 54.5 µM (active) |
| CCC(C)(C)C(=O)OC1=C(c2ccc(Cl)cc2Cl)C(=O)OC12CCCCC2 | inactive |  | inactive | inactive | inactive | inactive |  |
| Cc1cc(Cl)ccc1O[C@H](C)C(=O)O |  | inactive | inactive | inactive | inactive | inactive | inactive |
| CC(C)OC(=S)S | 27.3 µM (active) |  | inactive | inactive | inactive |  | 17.2 µM (active) |
| Fc1ccc(Oc2ccnc3cc(Cl)cc(Cl)c23)cc1 |  | inactive | inactive | inactive | inactive | inactive | 27.3 µM (active) |
| CCN(CC)C(=S)[S-].CCN(CC)C(=S)[S-].[Zn+2] | 2.41 µM (active) |  | inactive | inactive | inactive | 27.1 µM (active) | 4.29 µM (active) |
| CC(C)[C@H](C(=O)OC(C#N)c1cccc(Oc2ccccc2)c1)c1ccc(OC(F)F)cc1 (stereo partly specified) |  | inactive | inactive | inactive | inactive | inactive | 9.69 µM (active) |
| ClC1=C(Cl)[C@]2(Cl)[C@@H]3[C@@H]4C[C@@H]([C@H]5O[C@@H]45)[C@@H]3[C@@]1(Cl)C2(Cl)Cl | 61.1 µM (active) |  | inactive | inactive |  |  | 13.7 µM (active) |
| C=CC(=O)OCCCCOC(=O)C=C | 24.3 µM (active) |  | inactive | inactive | inactive |  | inactive |
| OC(Cc1ccccc1Cl)(Cn1cncn1)C1(Cl)CC1 (stereo unspecified) |  | inactive | inactive | inactive | inactive | inactive | 34.4 µM (active) |
| CN(C)CCc1c[nH]c2cccc(O)c12 |  | inactive | 19.8 µM (active) | inactive |  | inactive | inactive |
| ClCc1ccccc1CCl | 61.1 µM (active) |  | inactive | inactive | inactive | inactive | inactive |
| CCOc1cc(C(C)(C)C)ccc1C1COC(c2c(F)cccc2F)=N1 (stereo unspecified) |  | inactive | inactive | inactive | inactive | inactive | 37.1 µM (active) |
| N#Cc1ccccc1N | inactive |  | inactive | inactive | inactive | inactive | inactive |
| COc1ccc(/C(=C/C(=O)N2CCOCC2)c2ccc(Cl)cc2)cc1OC | inactive |  | inactive | inactive | inactive | inactive | 15.4 µM (active) |
| Nc1ccccc1C(=O)Oc1ccc2ccccc2c1 |  | inactive | inactive | inactive | inactive | inactive | 27.3 µM (active) |
